Source: PubChem BioAssay (NCATS)
Inconclusive results are not listed. Where a call stands in place of a potency, no number is given. Activity calls are given as the source filed them. The call rests on the fitted dose curve; in most records, active means well fitted curve in the direction sought with a large enough effect; inconclusive means small, poorly fitted or top-dose-only effect, or another doubt; inactive means no such curve, though single readings can be large; an effect the other way counts as inactive or inconclusive. Starred links: 1 amine or outer side, 2 acyl side, 3 side chain; linkers in the order of their positions; H or OH if unused. Positions of bridges follow the written chain, without caps; N, C: chain ends. Non-standard residues stand in square brackets, D forms with d. Residues, ends and D or L forms follow the SMILES beside them. ξ: configuration not given here. *: point of attachment. X3 = C[C@@H](Oc1ccc([C@H](N[*:1])C(=O)[*:2])cc1)[C@]1(/C=C\C(=O)[*:3])CO1; d(aIle) = CC[C@H](C)[C@@H](N)C(=O)O; X2 = CC(C)[C@@H](O)C(C)C(=O)*; ξNMeF = CNC(Cc1ccccc1)C(=O)O; ξT = CC(O)C(N)C(=O)O; ξS = NC(CO)C(=O)O

Experiments:
[1] = HPAF-II Cancer Cell Toxicity qHTS against the NCATS CANVASS Library (AID 1347346); further: nearly all actives have a fitted effect of over 55% in size
In short: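 Cytotoxicity read-out was CellTiter-Glo luminescence after 72 h at 37 degrees C exposure of HPAF-II cells (1000/well) to compounds in an 11-point titration.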

[2] = SW1088 Cancer Cell Toxicity qHTS against the NCATS CANVASS Library (AID 1347350); further: nearly all actives have a fitted effect of over 75% in size
In short: (§1)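 Bortezomib titration and single-dose wells served as plate controls. Test compounds, 11 points, acted on 1000 cells/well for 72 h at 37 degrees C; CellTiter-Glo luminescence quantified remaining viable cells.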

[3] = U-118MG Cancer Cell Toxicity qHTS against the NCATS CANVASS Library (AID 1347351)
In short: as §1

[4] = COV-362 Cancer Cell Toxicity qHTS against the NCATS CANVASS Library (AID 1347352)
In short: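 Toxicity was measured as CellTiter-Glo luminescence after 72 h exposure to an 11-point compound series. Compound was added to 1000 cells/well 4 h after seeding.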

[5] = MCF7 Cancer Cell Toxicity qHTS against the NCATS CANVASS Library (AID 1347369)
In short: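 This 72 hr qHTS scored MCF7 viability by CellTiterGlo luminescence, with 500 cells/well; bortezomib titration ran as control.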

[6] = Secretion counterscreen for inhibitors of the SERCaMP assay screened against the NCATS CANVASS Library (AID 1347390);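 further: light from luciferase secreted into medium read as a measure of general secretion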
In short: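 Natural products are titrated in an 11-point series up to 77 uM onto SH-SY5Y-GLuc STOP cells for 20 h. Secreted reporter activity is measured as coelenterazine-driven luminescence, with Brefeldin A on each plate.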

[7] = Vero-766 cells viability qHTS against the NCATS CANVASS Library: Counterscreen for Zika virus inhibition assay (AID 1347394); further: nearly all actives have a fitted effect of over 60% in size
In short: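 Counterscreen for toxicity: Vero 766 cells exposed 72 h to an 11-point compound series, viability by CellTiter-Glo.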

[8] = SDT Cancer Cell Toxicity qHTS against the NCATS CANVASS Library (AID 1347365); further: nearly all actives have a fitted effect of over 60% in size
In short: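 Cytotoxicity taken from CellTiterGlo ATP luminescence after 72 hr at 37C, 5% CO2. Canine glioma line SDT, 500 cells/well, treated at 11 concentrations; bortezomib dose series as control.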

[9] = qHTS for ATAD5 Antagonist screened against the NCATS CANVASS Library (AID 1347370); further: nearly all actives have a fitted effect of over 65% in size
In short: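 Compounds (11-point) co-dosed with 10 µM 5-FUrd for 16 h at 37 °C onto HEK293T-ATAD5 luciferase reporter cells. Viability measured by CellTiter-Fluor fluorescence, then ATAD5 reporter signal by luminescence.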

[10] = qHTS for Inflammasome Signaling Inhibitors: IL-1-beta AlphaLISA screen against the NCATS CANVASS Library (AID 1347379);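 further: human THP-1 cells primed with LPS then triggered with ATP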;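 on potency: secreted IL-1B measured as AlphaLISA emission at 615 nm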
In short: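 Secreted IL-1B from human THP-1 cells quantified by AlphaLISA 16 hr after compound addition (final up to 57.5 uM). A 1 hr compound pretreatment preceded inflammasome activation with 250 ng/mL LPS plus 1.25 mM ATP (final).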
Potency means the concentration at half of the fitted maximal effect.

Structure (SMILES) | Potency [1] | Potency [2] | Potency [3] | Potency [4] | Potency [5] | Potency [6] | Potency [7] | Potency [8] | Potency [9] | Potency [10]
CC[C@]12C=CCN3CC[C@]4(C(=C(C(=O)OC)C1)Nc1ccccc14)[C@@H]32 | inactive | inactive | inactive | inactive | inactive | inactive | inactive |  |  | 
CC[C@@H]1CN2CCc3c([nH]c4cccc(OC)c34)[C@@H]2C[C@@H]1/C(=C\OC)C(=O)OC |  |  |  |  |  | inactive |  | 16.6 µM (active) |  | 
C=CC(C)(C)[C@@]12C[C@H]3C(=O)N/C(=C\c4cnc[nH]4)C(=O)N3[C@@H]1Nc1ccccc12 | inactive | inactive | inactive | inactive | inactive | inactive | inactive | inactive | inactive | inactive
COC1C(O)C(C)OC(OC2C(Oc3cccc4c(O)c5c(=O)oc6ccc(C)c7c(=O)oc(c34)c5c67)OC(C)C(O)C2O)C1O (stereo not drawn) |  | inactive | inactive |  |  | 30.5 µM (active) |  | 11.8 µM (active) |  | 27.3 µM (active)
COC1=C(C2=C(OC)C(=O)c3cc4c(c(O)c3C2=O)C(=O)O[C@H](C)C4)C(=O)c2c(cc3c(c2O)C(=O)O[C@H](C)C3)C1=O |  | 3.14 µM (active) | inactive | inactive | inactive |  | inactive | inactive | inactive | 
O[C@H]1C=C[C@@]23CCN(Cc4cc5c(cc42)OCO5)[C@@H]3C1 | inactive | inactive | inactive | inactive | inactive | inactive | inactive | inactive | inactive | inactive
C=C[C@]12C=CCN3CC[C@@]4(c5ccccc5NC(=O)[C@@H]4C1)[C@@H]32 | inactive | inactive | inactive | inactive | inactive | inactive | inactive | inactive | inactive | inactive
CCCCC1CC[C@H]2CCCC(CCC)N12 (stereo partly drawn) | inactive | inactive | inactive | inactive | inactive | inactive | inactive | inactive | inactive | inactive
CCCC[C@@H]1CC[C@H]2CCCC(CCCO)N12 (stereo partly drawn) | inactive | inactive | inactive | inactive | inactive | inactive | inactive | inactive | inactive | inactive
CO[C@H]([C@@H](C)[C@H]1O[C@]1(C)C[C@H](C)/C=C/C=C(\C)[C@H]1O[C@@H](CC(=O)O)CC[C@@H]1C)[C@@H](C)O | 0.0266 µM (active) | inactive |  |  | 0.0052 µM (active) | inactive |  | 0.0148 µM (active) | inactive | 0.0385 µM (active)
CO[C@H]1C[C@H](O[C@H]2[C@@H](O)C[C@H](O[C@H]3CC[C@]4(C=O)[C@H]5CC[C@]6(C)C(C7=CC(=O)OC7)CC[C@]6(O)[C@@H]5CC[C@]4(O)C3)O[C@@H]2C)O[C@H](C)[C@H]1O[C@H]1C[C@@H](OC)[C@@H](O[C@@H]2O[C@H](CO)[C@@H](O)[C@H](O)[C@H]2O)[C@@H](C)O1 (stereo partly drawn) | 0.376 µM (active) |  | 0.188 µM (active) | 0.374 µM (active) | 0.166 µM (active) | 0.767 µM (active) |  | 0.148 µM (active) | 0.66 µM (active) | 1.53 µM (active)
C[C@]12CC(O)C3[C@@H](CC[C@@H]4C[C@@H](O)CC[C@]34CO)[C@@]1(O)CC[C@@H]2C1=CC(=O)OC1 (stereo partly drawn) | 10.6 µM (active) |  | 2.66 µM (active) | 7.47 µM (active) | 5.23 µM (active) |  |  | 2.64 µM (active) | 13.2 µM (active) | 12.2 µM (active)
C/C=C1/CN2C3CC1C1=CCC(=O)N4c5ccccc5[C@@]3(C[C@@H]2C2=C[C@H]3C5CC6N(CC[C@@]67c6ccccc6N(C2=O)[C@@H]37)C/C5=C/C)[C@H]14 (stereo partly drawn) | 18.8 µM (active) | 14.9 µM (active) |  |  |  | 43.1 µM (active) |  | 20.9 µM (active) | 14.8 µM (active) | 21.7 µM (active)
CO[C@@]12c3c(C)cc(O)c4c(=O)occ(c34)C(=O)[C@@H]1[C@]13COC(=O)c4c(O)cc(C)c(c41)C(=O)[C@H]2[C@@H]3OC(C)=O |  | 18.8 µM (active) | inactive | inactive | inactive |  | inactive | inactive | inactive | inactive
C[C@]12CCC3[C@@H](CC[C@@H]4C[C@@H](O)CC[C@]34CO)[C@@]1(O)CC[C@@H]2C1=CC(=O)OC1 (stereo partly drawn) | 2.98 µM (active) |  | 0.841 µM (active) | 1.88 µM (active) | 1.17 µM (active) | 7.67 µM (active) | 11.7 µM (active) | 1.48 µM (active) | 4.17 µM (active) | 1.93 µM (active)
C/C=C(\C)C(=O)O[C@@H]1[C@@H](O)[C@@H]2O[C@H]3[C@H](O[C@@H](CCCCC)CCCCCCC(=O)CCC(=O)OC[C@@H](O2)[C@H]1OC(=O)/C=C/c1ccccc1)O[C@H](C)[C@H](OC(C)=O)[C@@H]3O | 0.133 µM (active) | 14.9 µM (active) |  |  |  | 0.0767 µM (active) | inactive | 0.0526 µM (active) | inactive | 
CC(C)CC1C(=O)O[C@H](C(C)C)C(=O)N(C)C(CC(C)C)C(=O)O[C@@H](C(C)C)C(=O)N(C)C(CC(C)C)C(=O)O[C@H](C(C)C)C(=O)N(C)C(CC(C)C)C(=O)O[C@@H](C(C)C)C(=O)N1C (stereo partly drawn) | 5.95 µM (active) | 5.95 µM (active) | inactive |  | inactive |  | 11.7 µM (active) |  |  | inactive
CO[C@@H](/C=C/CC/C=C/C(=O)O)[C@@H](O)[C@H](C)/C=C(\C)[C@H](O)[C@H](C)C(=O)CCCC1CC(=O)NC(=O)C1 | inactive | inactive | inactive | inactive | inactive | inactive | inactive | inactive | inactive | inactive
CC[C@H](C)[C@H]1NC(=O)[C@@H](NC(=O)C(C)[C@H](O)C(C)C)[C@@H](C)OC(=O)C2COC(=O)CNC(=O)/C=C\[C@]3(CO3)[C@@H](C)Oc3ccc(cc3)[C@H](NC1=O)C(=O)N(C)C(Cc1ccccc1)C(=O)NC(C(C)O)C(=O)N2 (stereo partly drawn) (X2-T[d(aIle)][X3][ξNMeF][ξT][ξS]; ester 1-C; linker 3-6 via G) | inactive | inactive | inactive | inactive | inactive |  | inactive |  | inactive | inactive
C/C=C/[C@@H]1[C@H]2C[C@@H](C)CC[C@@H]2C(C)=C[C@H]1C(=O)c1c(O)c(-c2ccc(O)cc2)c[nH]c1=O | 13.3 µM (active) | 6.68 µM (active) | inactive |  | inactive | inactive | 18.6 µM (active) |  |  | inactive
c1ccc2nc3c(cc2c1)[nH]c1ccccc13 | inactive | inactive | inactive | inactive | inactive | inactive | inactive |  | inactive | inactive
C/C=C1/CN2CC[C@@]34c5ccccc5N(C)[C@@H]3[C@@H]2C[C@@H]1[C@H]4C(=O)OC | inactive |  | inactive | inactive |  | inactive | inactive |  |  | inactive
CCC(=O)N[C@@H](C[C@H](C)C(Cl)(Cl)Cl)C(=O)N1C(=O)C=C(OC)[C@@H]1C[C@H](C)C(Cl)Cl |  |  |  | inactive | inactive | inactive |  | inactive | inactive | inactive
CCCC[C@@H](C)/C=C1/CN2CCC[C@H]2[C@@](C)(O)[C@@H]1O |  | inactive | inactive | inactive | inactive | inactive | inactive | inactive | inactive | inactive
C=C(C)[C@H]1C(=O)c2c3c(cc4c5c(n1c24)[C@@]1(C)[C@@H](CC[C@H]2[C@](C)(/C=C/C=C(\C)C(=O)O)[C@@H](O)CC[C@@]21C)C5)C1=CC(C)(C)OC(C)(C)[C@H]1[C@@H]3O | 5.95 µM (active) | 5.95 µM (active) | 18.8 µM (active) | 21.1 µM (active) |  |  | 7.41 µM (active) |  | 16.6 µM (active) | inactive
C1=C2CCCN[C@H]2C2CC1[C@H]1CCCCN1C2 (stereo partly drawn) | inactive | inactive | inactive | inactive | inactive | inactive | inactive |  | inactive | inactive
CC[C@@H]1CN2CCC3(Nc4cccc(OC)c4C3=O)[C@@H]2C[C@@H]1/C(=C\OC)C(=O)OC (stereo partly drawn) | inactive | inactive | inactive | inactive | inactive | inactive | inactive | inactive | inactive | inactive
CC[C@H]1CN2CCc3c([nH]c4cccc(OC)c34)[C@@H]2C[C@@H]1/C(=C\OC)C(=O)OC | inactive |  | 18.8 µM (active) | inactive | inactive |  | inactive |  | inactive | inactive
C/C=C1/CN2CC[C@]34C(=C(C(=O)OC)[C@H]1C[C@H]23)Nc1ccccc14 |  | inactive | inactive | inactive |  | inactive | inactive | 0.662 µM (active) |  | 
C/C(=C\[C@H](C)C(=O)C[C@H](O)CC1CC(=O)NC(=O)C1)[C@@H]1OC(=O)/C=C/CC/C=C/C=C/[C@@H]1C | 0.0943 µM (active) |  |  |  |  | 0.305 µM (active) | 6.6 µM (active) | 0.0662 µM (active) | 0.105 µM (active) | 2.43 µM (active)
